Potency and affinity values are given separately. Unmarked numbers belong to inactive results. How the calls were made is not given here.
test: HEK293 cell viability loss – plate reader, cherry-pick, cytotoxicity control, dose response (AID 651899); conditions: series mostly up to 26 µM; activity change, negative = cytotoxicity: at the top concentration;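 further: cells exposed to compound for 48 hours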

SMILES	activity change, negative = cytotoxicity
Cc1cc(/C=C(/C#N)C(=O)Nc2ccccc2)c(C)n1-c1cccnc1	-20%
CC(C)(C)[S@](=O)N1Cc2cc(C(=O)NCc3ccccc3F)nc(-c3cccc(-c4cccnc4)c3)c2[C@@H]1CCO	-18.8% [at 23.5 µM]
COCCNC(=O)C[C@@H]1CC[C@@H]2[C@@H](COc3ccc(NC(=O)Nc4cccc(F)c4)cc3C(=O)N2C)O1	19.7% [at 23.5 µM]
O=C(Nc1cccnc1)c1ccc(Oc2ccccc2)cc1	-23.9%
CN1c2ccc(-c3cccc(F)c3)cc2[C@H]2[C@H](CCN2C(=O)c2ccncc2)[C@@H]1CO	14.4%
CCc1c(C)nc2ncnn2c1Nc1ccc(C#N)c(Cl)c1	-0.614%
Nc1cc(C(=O)O)ccc1Nc1ccccc1	-21.4%
COCCNC(=O)C[C@H]1CC[C@@H]2[C@H](COc3ccc(NC(=O)Nc4cccc(F)c4)cc3C(=O)N2C)O1	11.2% [at 23.5 µM]
Cc1ccccc1-n1c(SCC(=O)N(C)C2CCS(=O)(=O)C2)nc2ccccc2c1=O (stereo unspecified)	10.8%
COc1ccc(NC(=O)c2ccc(-n3cncn3)c([N+](=O)[O-])c2)cc1OC	12.8%
CCOC(=O)CNC(=O)c1sc2ncnc(N3CCc4ccccc4C3)c2c1C	4.6%
Cn1nnc2cc(C(=O)N3CCC(c4ccccc4)C3)ccc21 (stereo unspecified)	-13.1%
CC(=O)c1ccc(N2CCN(C(=O)c3ccc(Br)cc3)CC2)c(F)c1	40%
CCOC(=O)C1(CCc2ccccc2)CCN(C(=O)CN2CCOC2=O)CC1	9.01%
CCCc1cc(=O)oc2c3c(cc(OCC(=O)NCCCn4ccnc4)c12)OC(C)(C)CC3	-17.5%
Cc1ccc(-c2nn(CCC(=O)Nc3cccnc3)c(=O)c3ccccc23)cc1	-16.1%
Cc1nc2sc(C(c3ccc(Cl)cc3)N3CCN(c4ccccc4F)CC3)c(O)n2n1 (stereo unspecified)	-0.292%
O=C(C1CCCN(S(=O)(=O)c2cccnc2)C1)N1CCn2c1nc1ccccc12 (stereo unspecified)	-4.71%

SMILES	activity change, negative = cytotoxicity
C=C(C)CSc1nc(N)c2c3c(sc2n1)CCC3	11.3%
O=C(Nc1ncc2c(n1)CC(c1ccccc1)CC2=O)c1ccco1 (stereo unspecified)	18.7%
COc1ccc(CCNC(=O)c2cnc3n(c2=O)CCS3)cc1OC	14.5%
O=C(NC1CCCc2c1cnn2-c1cc(F)cc(F)c1)c1ccc[n+]([O-])c1 (stereo unspecified)	-12.5%
O=C(Nc1ccc(F)cc1)NC1CCN(Cc2nnnn2Cc2ccco2)CC1	44.2%
C/C=C/c1ccc2c(c1)O[C@@H](CN(C)C(=O)c1ccc3c(c1)OCO3)[C@@H](C)CN([C@@H](C)CO)S2(=O)=O	30.5%
O=C(COc1ccc2ccc(=O)oc2c1)Nc1cccnc1	-23.4%
Cc1cccc(-c2ccc3c(c2)C2CC3CCN2)c1 (stereo unspecified)	-24.5%
COc1cc(-c2n[nH]c(=S)n2-c2cccc(C(F)(F)F)c2)cc(OC)c1OC	-17.8%
O=C(Nc1ccc2snnc2c1)N1CCN(c2ccccc2)CC1	18.5%
Cc1nnc(N2CCC(C(=O)N3CCCCC3)CC2)c2nn(-c3ccc(Cl)cc3)c(C)c12	-6.45%
CC1=CC2=NC(=O)/C(=C\c3cc(C)n(-c4ccccc4F)c3C)C(=N)N2O1	-3.03%
COc1ccc(-c2nc3ccc(Cl)cn3c2Cc2ccccc2)cc1OC	-7.05%
O=C(CSc1n[nH]c(-c2cccnc2)n1)Nc1ccnc2ccccc12	-8.88%
CO[C@H]1CN(C)C(=O)c2ccc(NC(C)=O)cc2OC[C@@H](C)N(C(=O)C2CCCCC2)C[C@H]1C	-6.73%
COC(=O)c1c(C(=O)OC)c(-c2ccc(F)cc2)n2c1CS(=O)C2 (stereo unspecified)	-8.64%
Cc1nc2nc(SCC(=O)NCc3ccco3)nn2c(C)c1Cc1ccccc1	-21.3%
COC(=O)C1C(=O)C=C(Nc2ccc(F)cc2)CC1c1ccc(OC)cc1 (stereo unspecified)	25.8%

From PubChem BioAssay AID651899 (Broad Institute, 2012)
